TDP1 cell noCPT – qHTS for Inhibitors of human tyrosyl-DNA phosphodiesterase 1 (TDP1): qHTS in cells in absence of CPT | DT40 Tdp1-/- hTDP1 cells, no CPT, ATP luminescence, 48 h | Potency, µM (top dose mostly 46.2 µM), inactives show at the highest dose activity change, negative = growth inhibition, most hits filed as inhibitors | 420,000 compounds, 15% hits; further: potency means the concentration at half of the fitted maximal effect; nearly all actives have a fitted effect of over 55% in size
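Compound effects on proliferation are scored in DT40 Tdp1-/-;hTDP1 cells in the absence of CPT. ATP levels (CellTiter-Glo luminescence) are recorded after a ≥48 hr, 37 °C incubation.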
DT40 TDP1 CPT – growth inhibition of DT40 Tdp1-/-;hTDP1 cells with camptothecin (screen for TDP1 inhibitors); chicken DT40 Tdp1-/-;hTDP1 cells + 20 nM CPT, ATP luminescence, 48 h; Potency, µM (series often up to 46.2 µM), without a hit: at the top dose activity change, negative = growth inhibition, most hits filed as inhibitors; 420,000 compounds, 12% hits; AID 686979; further: potency means the concentration at half of the fitted maximal effect; nearly all actives have a fitted effect of over 55% in size
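Chicken DT40 Tdp1-/- cells complemented with human TDP1, 400 cells/well, exposed to compounds plus 20 nM camptothecin for at least 48 h at 37 C; viability read as ATP content by CellTiter-Glo luminescence.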
HT1080-NT tox – kills 2HG-producing HT-1080-NT fibrosarcoma cells. HT-1080-NT fibrosarcoma viability, CellTiter-Glo ATP luminescence, 48 h. Potency, µM (doses to about 46.1 µM), for inactives: at the top dose activity, negative = less viability, hits mostly cytotoxic. 360,000 compounds, 1.6% hits. AID 686970;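 further: NT is the 2HG producing partner of a matched IDH1 knockdown line; potency means the concentration at half of the fitted maximal effect; 0% = DMSO-treated cells and -100% = media-only wells without cells; nearly all actives have a fitted effect of over 55% in size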
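Compounds were tested in concentration-response format on HT-1080-NT cells for 48 hours at 37 degrees C. Cell viability came from CellTiter-Glo luminescence; curves were classified by r2, response magnitude and activity.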
IL1B secr inh – blocks inflammasome-driven IL-1 beta release. AID 743279. activity change, % at 57.5 µM. THP-1 LPS/ATP IL-1B secretion, AlphaLISA, 16 h; stronger effect = lower value. 360,000 compounds, 4.7% hits; in the data active means activity change below about -50%; inconclusive means mostly about -30% to -49%
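Secreted IL-1B measured by AlphaLISA bead assay after 16 h compound exposure of THP-1 cells; compounds (final up to 57.5 uM) added 1 h before LPS (250 ng/mL) and ATP (1.25 mM) stimulation; lower signal means less secretion.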
HT1080 IDH1KD tx – kills HT-1080 cells with IDH1 knockdown; HT-1080 IDH1 knockdown viability, ATP luminescence, 48 h; Potency, µM (highest dose often 46.1 µM), inactives show top-dose activity, negative = toxicity, hits mostly cytotoxic; 360,000 compounds, 2% hits;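 further: potency means the concentration at half of the fitted maximal effect; 0% = DMSO wells and -100% = cell-free medium wells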
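Using the IDH1-knockdown HT-1080 line run in the same batch and compound series as the NT line, viability after 48 h at 37 °C was determined by CellTiter-Glo luminescence and expressed as % activity.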
Numbers without * were called inactive; ? = inconclusive; / = no result given; [ ] = dose if it differs, or a comment. An excerpt weighted towards active compounds, which were near 19% of everything screened. Unless noted, the call rests on the fitted dose curve; in most records, active means well fitted curve in the direction sought with a large enough effect; inconclusive means small, poorly fitted or top-dose-only effect, or another doubt; inactive means no such curve, though single readings can be large; an effect the other way counts as inactive or inconclusive. Unless noted, on the % scale 0 is the no-effect control and ±100 the full control effect.

SMILES | TDP1 cell noCPT | DT40 TDP1 CPT | HT1080-NT tox | IL1B secr inh | HT1080 IDH1KD tx
CC1=Nc2cc(C(=O)NC3CCCCC3)ccc2Sc2ccc(Cl)cc21 | 1µM* | 0.82µM* | / | / | /
COc1ccc(S(=O)(=O)N2CCOC2CNC(=O)C(=O)NCCc2c[nH]c3ccccc23)cc1 (stereo not given) | ? | 16µM* | -11% | -16 | -2%
Cc1cc(OCC(=O)OCC(=O)N2CCCc3ccccc32)ccc1Cl | -10% | -9% | -5% | 0 | -1%
COc1ccccc1C(=O)Nc1ccc2nc(SCC(=O)N3CCCC3)sc2c1 | 4.1µM* | ? | / | / | /
CN(CCOc1ccccc1)CC(=O)Nc1ccc(S(=O)(=O)N2CCCC2)cc1 | ? | ? | -3% | 0 | -2%
O=C1[C@H](Oc2ccccc2)[C@@H](c2ccccc2)N1c1ccncc1 | 23µM* | ? | -20% | -104* | ?
COc1cc2c(cc1NC(=O)CSc1ccccc1)oc1ccccc12 | ? | ? | 7% | 13 | 13%
CCCCCn1c(CNC(=O)c2ccc(F)cc2)nc2ccccc21 | 21µM* | 16µM* | / | / | /
Nc1c(C(=O)NCCN2CCOCC2)c2nc3ccccc3nc2n1-c1ccccc1 | 16µM* | ? | -2% | -52* | -1%
Cc1ccc(NC(=S)Nc2cccc3cnccc23)cc1C | ? | ? | -1% | -78* | -6%
CCc1cc2c(cc3c(=O)n(CC(=O)NC(C)C)nc(CC)n32)s1 | 16µM* | ? | / | / | /
CCCCn1c(N)c(N(CC(C)C)C(=O)C2CCN(S(=O)(=O)c3ccc(C)cc3C)CC2)c(=O)[nH]c1=O | -6% | -11% | -4% | -18 | -10%
CCOc1ccc(NC(=O)Cn2cc(C(=O)c3ccc(CC)cc3)c(=O)c3cc(C)ccc32)cc1 | -24% | -12% | / | / | /
N[C@H](CO)Cc1cnc[nH]1 | -15% | 7% | / | / | /
CCCCC1CN2CCc3c([nH]c4ccccc34)C2(C)C1 (stereo not given) | 18µM* | ? | ? | ? | ?
CC1=C(C(N)=O)C(c2cccc(O)c2)n2ncnc2N1 (stereo not given) | -7% | 10% | / | / | /
Cc1ccc(S(=O)(=O)Nc2ccccc2C(=O)N2CCCCC2C)c(C)c1NS(C)(=O)=O (stereo not given) | -21% | -12% | -5% | 3 | -9%
Cc1ccc(C(=O)c2coc3c2C(=O)C(=O)c2ccccc2-3)cc1 | 4.6µM* | 3.3µM* | ? | 0 | ?
O=C(Nc1ccc2c(c1)OCCO2)C1CCCN(S(=O)(=O)c2cccc3nsnc23)C1 (stereo not given) | ? | ? | 11% | 7 | -7%
CCOC(=O)N1CCC(NC(=O)c2cc(COc3c(C)cccc3C)on2)CC1 | ? | ? | -16% | ? | -7%
CCNC(=O)C1CCCc2c1[nH]c1ccc(Cl)cc21 (stereo not given) | -18% | -2% | -2% | -14 | -26%
CC1Cc2ccccc2N1C(=O)COC(=O)c1ccc(Cl)c(S(=O)(=O)N2CCOCC2)c1 (stereo not given) | -12% | ? | -2% | -5 | -4%
C=CC[C@H](CC(=O)N(CCO)Cc1ccccc1)C(=O)N[C@@H](C)COC(=O)[C@H](CC=C)CC(=O)OC(C)(C)C | ? | ? | 1% | 5 | 3%
COc1ccc2[nH]c(O)c(N=NC(=O)c3ccc(NS(=O)(=O)c4cccs4)cc3)c2c1 | 7% | -11% | 11% | 11 | 7%
CCc1nc(N)nc(N)c1-c1ccc(N(C)Cc2ccccc2)c([N+](=O)[O-])c1 | 0.65µM* | 4.6µM* | ? | -98* | 0.65µM*
CC(Cn1cnc2ccccc21)C(=O)O (stereo not given) | -2% | -10% | -5% | 2 | 10%
Cc1ccccc1CCNC(=O)c1ccc(Cl)c(S(=O)(=O)N2CC(C)OC(C)C2)c1 (stereo not given) | ? | 18µM* | 2% | -8 | -22%
COc1cccc(CNc2ccccc2O)c1OCc1ccccc1F | ? | 23µM* | -18% | -92* | -19%
Cc1nc(N/N=C/c2ccc(O)cc2O)cc(N2CCOCC2)n1 | ? | ? | ? | -99* | 4.1µM*
Cc1ccc(S(=O)(=O)N2CCOCC2)cc1C(=O)OCC(=O)NC1CC1 | 2% | 2% | -5%[9.24 µM] | -1 | 3%
